Shown are actives, neighbours in structure and some others; about 0.83% of the full set was active somewhere.
Gli-Sufu antag = Gli-Sufu pathway antagonists, primary screen, luciferase luminescence, Sufu-KO-LIGHT cells, uHTS; Sufu-KO-LIGHT fibroblasts, Gli luciferase reporter luminescence; inhibition, % at 5 µM; 340,000 compounds, 0.74% hits; AID 588413, 2011;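 active = inhibition above about 55%, limit read from the data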
SRC2 inh = inhibition of GAL4-SRC2 driven luciferase reporter, primary screen, SRC2 inhibitor project, cell-based, luminescence; HEK293 GAL4-SRC2 luciferase reporter; AID 651957, 2012; Nuclear receptor coactivator 2 (Homo sapiens), Q15596; inhibition, % at 9 µM; 370,000 compounds, 0.17% hits;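 active = inhibition above the mean inhibition of all tested compounds plus 3 SD, set per campaign, cut at about 52% in these data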
SRC1 inh = SRC1 coactivator transcriptional activity inhibitors, primary screen, cell-based, luminescence; Nuclear receptor coactivator 1 (Homo sapiens), Q15788; HEK293 GAL4-SRC1 luciferase reporter; inhibition, % at 3.6 µM; 360,000 compounds, 0.12% hits; AID 588354, 2011;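 active = inhibition above the campaign mean plus 3 SD, with each screening campaign given its own cutoff, cut at about 60% in these data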
LRH-1 inv ag = LRH-1 (NR5A2) inverse agonists, primary screen, cell-based, luminescence, HEK293T, StAR-luciferase reporter. Nuclear receptor subfamily 5 group A member 2 (Homo sapiens), O00482. LRH-1 transfected, 24 h. inhibition, % at 3.6 µM. 360,000 compounds, 0.13% hits. AID 602396, 2012;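 active = inhibition above the mean inhibition of all tested compounds plus 3 SD, cut at about 73% in these data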
SRC3 inh = SRC3 coactivator transcriptional activity inhibitors, primary screen, cell-based, luminescence. Nuclear receptor coactivator 3 (Homo sapiens), Q9Y6Q9. 360,000 compounds, 0.17% hits. HEK293 GAL4-SRC3 luciferase reporter. inhibition, % at 3.6 µM;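 active = inhibition above a per-campaign cutoff, the mean of all compounds plus 3 SD, cut at about 60% in these data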;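 also: higher means less SRC3-driven luciferase light from the GAL4 reporter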
Target sequence (Q9Y6Q9 whole entry, looked up, the tested form may be a part): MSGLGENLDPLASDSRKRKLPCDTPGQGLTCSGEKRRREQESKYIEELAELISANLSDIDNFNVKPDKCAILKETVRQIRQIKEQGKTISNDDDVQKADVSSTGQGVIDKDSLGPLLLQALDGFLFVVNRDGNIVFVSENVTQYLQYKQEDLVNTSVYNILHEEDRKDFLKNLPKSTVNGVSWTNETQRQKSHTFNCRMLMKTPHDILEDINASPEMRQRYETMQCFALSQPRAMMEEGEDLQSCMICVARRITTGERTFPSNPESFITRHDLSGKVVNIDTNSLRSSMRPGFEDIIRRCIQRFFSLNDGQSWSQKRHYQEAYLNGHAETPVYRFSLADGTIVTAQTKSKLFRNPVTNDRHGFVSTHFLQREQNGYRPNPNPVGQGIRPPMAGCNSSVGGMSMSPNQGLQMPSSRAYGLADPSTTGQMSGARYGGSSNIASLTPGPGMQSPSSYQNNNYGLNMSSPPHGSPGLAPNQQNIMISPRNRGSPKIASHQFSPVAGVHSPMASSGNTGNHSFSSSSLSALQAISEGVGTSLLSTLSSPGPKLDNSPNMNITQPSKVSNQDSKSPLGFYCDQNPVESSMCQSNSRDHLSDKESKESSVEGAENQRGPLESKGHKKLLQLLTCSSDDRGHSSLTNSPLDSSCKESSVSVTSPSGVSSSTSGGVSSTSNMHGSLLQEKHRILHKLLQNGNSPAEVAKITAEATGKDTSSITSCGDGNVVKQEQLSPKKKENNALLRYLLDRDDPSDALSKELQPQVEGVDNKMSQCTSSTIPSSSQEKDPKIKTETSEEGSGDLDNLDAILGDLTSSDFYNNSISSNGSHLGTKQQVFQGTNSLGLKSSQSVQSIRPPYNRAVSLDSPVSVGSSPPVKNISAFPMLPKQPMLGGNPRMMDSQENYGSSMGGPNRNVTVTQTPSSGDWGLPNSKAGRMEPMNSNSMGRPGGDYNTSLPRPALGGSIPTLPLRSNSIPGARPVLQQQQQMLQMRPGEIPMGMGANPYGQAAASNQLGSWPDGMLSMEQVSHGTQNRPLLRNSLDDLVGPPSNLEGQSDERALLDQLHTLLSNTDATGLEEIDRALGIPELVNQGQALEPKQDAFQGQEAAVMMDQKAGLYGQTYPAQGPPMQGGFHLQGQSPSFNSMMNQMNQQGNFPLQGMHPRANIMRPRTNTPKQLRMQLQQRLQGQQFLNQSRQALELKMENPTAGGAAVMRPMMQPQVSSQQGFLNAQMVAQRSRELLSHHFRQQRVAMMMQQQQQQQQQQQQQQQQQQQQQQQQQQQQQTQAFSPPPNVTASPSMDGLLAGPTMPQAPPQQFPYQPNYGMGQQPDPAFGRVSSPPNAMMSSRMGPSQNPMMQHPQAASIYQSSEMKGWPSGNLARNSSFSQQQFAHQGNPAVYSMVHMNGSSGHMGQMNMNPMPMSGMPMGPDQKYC
Of the large screens only hits and unclear results are named; the others gave an inactive call.

CN1/C(=C/C(=O)COC(=O)CN2C(=O)C3CC=CCC3C2=O)C(C)(C)c2ccccc21 (stereo not drawn)	none
CCN(CC)S(=O)(=O)c1ccc(C)c(NC(=S)N2CCN(c3ccccn3)CC2)c1	none
O=c1c2ccccc2n(Cc2ccno2)n1[C@@H](Cc1ccccc1)Cn1cc(-c2ccc(-c3ccccc3)cc2)nn1	none (no result: Gli-Sufu antag, SRC1 inh, LRH-1 inv ag, SRC3 inh)
O=C(CCc1ccccc1)N[C@H]1[C@H](O)CCC[C@@]12C(=O)N(Cc1ccccc1)c1ccc(-c3ccccc3)cc12	none (no result: Gli-Sufu antag, SRC1 inh, LRH-1 inv ag, SRC3 inh)
CCC(=O)Nc1ccc(NC(=O)c2oc3ccccc3c2C)cc1	SRC2 inh 58
CCN(CC)S(=O)(=O)c1cccc(C(=O)N/N=C(\C)c2ccc(O)cc2O)c1	SRC3 inh 70
CNC(=O)c1cc(Oc2ccc(NC(=O)Nc3ccc(Cl)c(C(F)(F)F)c3)cc2)ccn1	SRC2 inh 65
CCOC(=O)C1CCCCN1C(=O)CCc1c(C)nc2cc(-c3ccccc3)nn2c1C (stereo not drawn)	SRC2 inh 70
Cc1ccc(NC(=S)N2CCN(Cc3ccc4c(c3)OCO4)CC2)c(C)c1	none
O=C(NCCc1ccccc1)OCc1cn(Cc2cccc(C(F)(F)F)c2)nn1	none (no result: Gli-Sufu antag, SRC1 inh, LRH-1 inv ag, SRC3 inh)
Cc1nc2scc(C)n2c(=O)c1S(=O)(=O)Nc1ccc(N2CCOCC2)c(Cl)c1	Gli-Sufu antag 71
CCCCCCCCCCOC(=O)Cn1c(COc2ccc(Cl)cc2)[n+](C)c2ccccc21	Gli-Sufu antag 68
CCOc1ccc(Nc2ncnc3ccc([N+](=O)[O-])cc23)cc1	SRC1 inh 69
CC(CCc1ccccc1)NC(=O)C1CCC1 (stereo not drawn)	none
COc1cc(C(=O)Oc2ccccc2/C=N/NC(=O)c2ccc(C)c(Cl)c2)cc(OC)c1OC	none
COc1ccc(C(=O)N/N=C/c2cc(Br)ccc2O)cc1OC	SRC3 inh 64
CCCCCCCCCCOC(=O)Cn1c(COc2ccccc2)[n+](C)c2ccccc21	Gli-Sufu antag 62
CN(C)Cc1c(C(=O)N/N=C/c2cccc(OCc3c(F)cccc3Cl)c2)nnn1-c1nonc1N	Gli-Sufu antag 67
COC(=O)c1cccc(OCC(C)CN2CCC(C(O)(c3ccccc3)c3ccccc3)CC2)c1 (stereo not drawn)	none (no result: Gli-Sufu antag, SRC1 inh, LRH-1 inv ag, SRC3 inh)
CC1=NN(c2nc3ccccc3[nH]2)C(=O)C1Cc1ccccc1 (stereo not drawn)	LRH-1 inv ag 81, SRC3 inh 75 (no result: SRC2 inh)
C[C@H](CCCCC1(C)OCCO1)CCC(=O)N(c1ccccc1)c1ccccc1	none (no result: Gli-Sufu antag, SRC1 inh, LRH-1 inv ag, SRC3 inh)
CN(C)CCOc1ccc2c(c1)C(=O)C(=Cc1ncc([N+](=O)[O-])n1C)C2	LRH-1 inv ag 82 (no result: Gli-Sufu antag)
CCOc1ccc(N(CC(=O)Nc2ccc(C)cc2)S(=O)(=O)c2c(C)noc2C)cc1	none
C#CCCN([C@H](C(=O)OC)C(C)CC)S(=O)(=O)c1ccccc1Br (stereo partly drawn)	none (no result: Gli-Sufu antag, SRC1 inh, LRH-1 inv ag, SRC3 inh)
CCCCCCCCCCOC(=O)Cn1c(COc2ccc(OC)cc2)[n+](C)c2ccccc21	Gli-Sufu antag 76 (no result: SRC2 inh)
Cc1nc2ccccc2n1CC(O)COc1ccc(Br)cc1 (stereo not drawn)	none
Cc1noc(C)c1C(=O)OCC(=O)Nc1cccc(S(=O)(=O)N(C)C)c1	none
COCCOC1CCN(C(=O)c2cc(COc3ccc(-n4cncn4)cc3)on2)CC1	none
Cc1ccc(NC(=O)c2ccc(CS(=O)(=O)Cc3ccccc3C)o2)c(C)c1	none (no result: Gli-Sufu antag, SRC1 inh, LRH-1 inv ag, SRC3 inh)
COc1ccc(C(=O)C2(C(=O)Nc3cc(C)cc(C)c3)CC(c3ccccc3C(F)(F)F)=NO2)cc1 (stereo not drawn)	none (no result: Gli-Sufu antag, SRC1 inh, LRH-1 inv ag, SRC3 inh)
O=C(/C=C/c1ccccc1)CC(O)(c1ccccc1)C(F)(F)F (stereo not drawn)	SRC3 inh 72
CCOc1ccc(CCNC(=O)c2cc3ccsc3n2C)cc1OC	none (no result: Gli-Sufu antag, SRC1 inh, LRH-1 inv ag, SRC3 inh)
CCN(CC)c1ccc(C=NNC(=O)Cc2cc(=O)[nH][nH]2)c(O)c1	none (no result: Gli-Sufu antag, SRC1 inh, LRH-1 inv ag, SRC3 inh)
O=C(Cn1cc([N+](=O)[O-])cn1)N1CCN(Cc2ccc3c(c2)OCO3)CC1	none
O=S(=O)(Nc1cc(Sc2cccc3cccnc23)c(O)c2ccccc12)c1ccccc1	SRC2 inh 95 (no result: Gli-Sufu antag, SRC1 inh, LRH-1 inv ag, SRC3 inh)
c1ccc(CCc2nn3c(-c4ccncc4)nnc3s2)cc1	SRC1 inh 68
COC1C=CC=C(C)C(=O)NC2=CC(=O)C(N)=C(CC(C)CC(OC)C(O)C(C)C=C(C)C1OC(N)=O)C2=O (stereo not drawn)	Gli-Sufu antag 69, SRC1 inh 72, LRH-1 inv ag 86, SRC3 inh 75
CC1(C)CC(=O)N(CC(=O)N2CCN(Cc3ccccc3)CC2)c2ccccc2S1(=O)=O	none (no result: Gli-Sufu antag, SRC1 inh, LRH-1 inv ag, SRC3 inh)
Cc1ccc(S(=O)(=O)Nc2cccc3cccnc23)cc1	Gli-Sufu antag 63
CC1CC(C)C(=NNC(N)=O)C(C(O)CC2CCC(=O)NC2=O)C1 (stereo not drawn)	SRC2 inh 58, SRC1 inh 75, LRH-1 inv ag 99, SRC3 inh 74
COc1cccc(/C=N/NC(=O)c2c(C)nc3ccc(Br)cn23)c1O	Gli-Sufu antag 88, SRC1 inh 78, LRH-1 inv ag 99, SRC3 inh 79 (no result: SRC2 inh)
CN(C)c1ccc(Sc2ccc3nc(N)nc(N)c3c2)cc1	LRH-1 inv ag 74 (no result: Gli-Sufu antag)
Cc1ccc(-n2c(O)c(C=Nc3cc(C)on3)c3ccccc3c2=O)c(C)c1	SRC3 inh 67
COc1ccc(S(=O)(=O)N2CCN(C(=O)CSc3nc4ccccc4nc3N3CCCCC3)CC2)cc1	none (no result: Gli-Sufu antag, SRC1 inh, LRH-1 inv ag, SRC3 inh)
CCOc1ccc(N(CC(=O)NC2CCC(C)CC2)S(=O)(=O)c2c(C)noc2C)cc1 (stereo not drawn)	none
CCCCCCCCCCOC(=O)Cn1c(COc2ccccc2C)[n+](C)c2ccccc21	Gli-Sufu antag 85 (no result: SRC2 inh)
O=C(CCC1CCCC1)Nc1ccc(C(=O)NCc2cccnc2)cc1	LRH-1 inv ag 74
Cc1ccc(C)c(NC(=O)c2nc(Cl)ccc2Cl)c1	none
COc1cc(NS(=O)(=O)c2ccc(C)cc2)c2ncccc2c1	Gli-Sufu antag 88
CCOC(=O)c1ccc(Nc2ncnc3ccc(C)cc23)cc1	none
COC(=O)[C@]12C[C@H](CC(=O)N3CCCC3)C(=O)N(Cc3cccc4ccccc34)C1=C[C@H](C1CCCC1)O[C@@H]2C	none (no result: Gli-Sufu antag, SRC1 inh, LRH-1 inv ag, SRC3 inh)
Cc1cc(C(=O)O[C@@H]2CCC[C@@]3(C(=O)N(Cc4ccccc4)c4ccccc43)[C@H]2NC(=O)CCc2ccccc2)no1	none (no result: Gli-Sufu antag, SRC1 inh, LRH-1 inv ag, SRC3 inh)
CCOC(=O)CNC(=O)CSc1nnc(-c2ccc(C(C)(C)C)cc2)n1-c1ccc(Cl)cc1	none (no result: Gli-Sufu antag, SRC1 inh, LRH-1 inv ag, SRC3 inh)
COC(=O)[C@H]1C[C@@]2(c3ccccc3)c3ccccc3N(S(=O)(=O)c3ccccc3)[C@H]2N1	none (no result: Gli-Sufu antag, SRC1 inh, LRH-1 inv ag, SRC3 inh)
C=CCN(Cc1ccccc1)C(C#CC(=C)C)Cc1ccccc1 (stereo not drawn)	none (no result: Gli-Sufu antag, SRC1 inh, LRH-1 inv ag, SRC3 inh)
